From PubChem BioAssay
Only some compounds are listed: those with a hit (about 1.9% of all), similar ones and a draw of the others.
HTR5A inv ctr = counter-screen for OPRM1-OPRD1 inverse agonists: human HTR5A inverse agonism; HTR5A cell line, luminescence; P47898; inhibition, % at 9.3 µM; 340,000 tested, 0.083% active; in the data active means inhibition mostly above about 23%, no sharp cut-off; inactive means mostly below about 18%
HTR5A ag = counter-screen for OPRM1-OPRD1 agonists: human HTR5A agonism | P47898 | HTR5A agonist assay, luminescence, cell-based | activation, % at 9.3 µM | 340,000 tested, 0.61% active; in the data active means activation mostly above about 9.5%, no sharp cut-off; inactive means mostly below about 7.6%
MOR-DOR inv ag = inverse agonists of human mu-delta opioid receptor heterodimerization | P35372+P41143 | AID 504357 | 340,000 tested, 0.21% active | inhibition, % at 9.3 µM | cell-based MOR-DOR heterodimer luminescence, inverse agonism; in the data active means inhibition above about 22%, passing the limit was not always enough
Target sequence (P35372 whole entry, looked up): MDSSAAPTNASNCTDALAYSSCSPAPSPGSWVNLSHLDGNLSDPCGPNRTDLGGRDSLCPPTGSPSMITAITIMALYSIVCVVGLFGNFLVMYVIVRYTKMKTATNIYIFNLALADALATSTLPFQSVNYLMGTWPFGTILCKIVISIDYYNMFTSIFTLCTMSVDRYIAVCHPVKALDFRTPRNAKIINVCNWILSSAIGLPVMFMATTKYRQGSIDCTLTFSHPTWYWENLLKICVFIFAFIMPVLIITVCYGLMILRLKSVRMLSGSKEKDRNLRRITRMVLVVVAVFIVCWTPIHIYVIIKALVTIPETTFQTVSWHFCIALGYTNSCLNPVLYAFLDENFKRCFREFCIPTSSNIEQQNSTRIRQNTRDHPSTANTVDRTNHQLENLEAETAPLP
Target sequence (P41143 whole entry, looked up): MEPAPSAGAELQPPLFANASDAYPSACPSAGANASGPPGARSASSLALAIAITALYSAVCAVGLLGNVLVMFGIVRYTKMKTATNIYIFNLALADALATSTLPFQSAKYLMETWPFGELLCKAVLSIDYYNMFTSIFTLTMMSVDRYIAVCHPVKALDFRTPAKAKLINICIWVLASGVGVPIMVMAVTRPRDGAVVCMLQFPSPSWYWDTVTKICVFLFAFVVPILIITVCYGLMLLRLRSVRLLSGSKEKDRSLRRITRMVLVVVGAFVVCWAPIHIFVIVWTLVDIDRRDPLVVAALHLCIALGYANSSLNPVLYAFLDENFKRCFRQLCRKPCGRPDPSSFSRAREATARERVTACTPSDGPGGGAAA
MsrA inh = inhibits bovine methionine sulfoxide reductase A. purified bovine MsrA, absorbance read-out. inhibition, % at 15.5 µM. 360,000 tested, 0.75% active. AID 651718; in the data active means inhibition above about 4.5%
OPRM1-OPRD1 ag = OPRM1-OPRD1 heterodimerization agonism. 340,000 tested, 0.3% active. P35372+P41143. activation, % at 9.3 µM. cells, luminescence; in the data active means activation above about 18%
MsrA act = activators of bovine methionine sulfoxide reductase A | activation, % at 10.6 µM | 360,000 tested, 0.3% active | purified bovine MsrA, absorbance read-out; in the data active means activation above about 7.5%
Numbers stand for hits.

For COc1cc2sc(NC(=O)c3ccco3)nc2cc1Cl the results were HTR5A inv ctr inactive, HTR5A ag 9.9, MOR-DOR inv ag inactive, MsrA inh inactive, OPRM1-OPRD1 ag inactive and MsrA act inactive.
CCCOc1ccccc1/C=N/Nc1ccnc(=O)[nH]1 was read as HTR5A inv ctr inactive, HTR5A ag inactive, MOR-DOR inv ag inactive, MsrA inh inactive, OPRM1-OPRD1 ag inactive and MsrA act inactive.
`OC(c1ccccc1)(c1ccccc1)C1CCN(CCCOc2ccc(-c3cccnc3)cc2)CC1` gave MsrA inh inactive.
Screening COc1cc2c(cc1OC)C1(CCCC1)CNC2c1cccc([N+](=O)[O-])c1 (stereo not given) returned HTR5A inv ctr 38, HTR5A ag inactive, MOR-DOR inv ag 35, MsrA inh inactive, OPRM1-OPRD1 ag inactive and MsrA act inactive.
CC(C)C[C@H](NC(=O)c1nc[nH]c1C(=O)NC1CCN(C(=O)OC(C)(C)C)CC1)C(=O)OCc1ccccc1 was read as HTR5A inv ctr inactive, HTR5A ag 12, MOR-DOR inv ag inactive, MsrA inh inactive, OPRM1-OPRD1 ag inactive and MsrA act inactive.
C[C@H](O)[C@@H]1C(=O)N2CCc3c([nH]c4c(-c5ccc6c(c5)OCO6)cccc34)[C@@H]2C[C@@H]1N(C)C(=O)Nc1ccccc1 was read as MsrA inh inactive.
For C=CCCC1CN(CC=C)S(=O)(=O)c2c(F)cccc2O1 (stereo not given) the results were MsrA inh inactive.
Screening O=C(Cc1c[nH]c2ccccc12)Nc1ccc(Nc2cccnc2)c(-c2ccc(-c3ccccc3)cc2F)c1 returned MsrA inh inactive.
Screening C=CCN1C(C(=O)OCC)CSCCS1(=O)=O (stereo not given) returned MsrA inh inactive.
Screening O=C(Nc1ccccc1F)c1coc(=O)c(Br)c1 returned HTR5A inv ctr inactive, HTR5A ag inactive, MOR-DOR inv ag inactive, MsrA inh inactive, OPRM1-OPRD1 ag inactive and MsrA act inactive.
For COc1cccc(C(C(=O)NC(C)(C)C)N(C(=O)CCC(=O)Nc2cc(C)on2)C(C)C)c1OC (stereo not given) the results were HTR5A inv ctr inactive, HTR5A ag inactive, MOR-DOR inv ag inactive, MsrA inh inactive, OPRM1-OPRD1 ag inactive and MsrA act inactive.
Screening CCCCNC(=O)C1c2ccccc2OCC(=O)N1Cc1ccccc1 (stereo not given) returned MsrA inh inactive and MsrA act inactive.
`O=C(Nc1ccc2ncccc2c1)c1ccccc1` gave HTR5A inv ctr inactive, HTR5A ag inactive, MOR-DOR inv ag inactive, MsrA inh inactive, OPRM1-OPRD1 ag inactive and MsrA act inactive.
For C=CCN=C1NC(c2cccc(Cl)c2)C(C(=O)OC)=C(C)N1Cc1cccc(C(F)(F)F)c1 (stereo not given) the results were MsrA inh inactive.
`C=CCNC(=O)c1onc(CSc2ccc(F)c(F)c2)c1C(=O)NCC=C` gave HTR5A inv ctr inactive, HTR5A ag 13, MOR-DOR inv ag inactive, MsrA inh inactive, OPRM1-OPRD1 ag inactive and MsrA act inactive.
For COC(=O)[C@]12C[C@H](CC(=O)NCc3ccc(C)o3)C(=O)N(Cc3ccccc3)C1=C[C@H](C1CCCC1)O[C@@H]2C the results were MsrA inh inactive.
`S=c1[nH]c(-c2ccccc2)cs1` gave HTR5A inv ctr inactive, HTR5A ag 10, MOR-DOR inv ag inactive, MsrA inh inactive, OPRM1-OPRD1 ag inactive and MsrA act inactive.
For Cc1cc(-n2c(SCC(=O)NCc3cccs3)nc3n[nH]c(C)c3c2=N)ccc1Cl the results were HTR5A inv ctr inactive, HTR5A ag 12, MOR-DOR inv ag inactive, MsrA inh inactive, OPRM1-OPRD1 ag inactive and MsrA act inactive.
`CCN(CC)C(=O)c1ncn2c1C(=O)N[C@@H](C)C2` gave MsrA inh inactive.
Cc1ccc(Nc2c(-c3ccccc3O)nc3cnccn23)cc1 was read as HTR5A inv ctr inactive, HTR5A ag inactive, MOR-DOR inv ag inactive, MsrA inh inactive, OPRM1-OPRD1 ag inactive and MsrA act inactive.
Screening Cn1cc(CN2CCC(n3nccc3NC(=O)CCc3ccccc3)CC2)cn1 returned HTR5A inv ctr inactive, HTR5A ag 10, MOR-DOR inv ag inactive, MsrA inh inactive, OPRM1-OPRD1 ag inactive and MsrA act inactive.
`CCCc1nnc(NC(=O)CCC(=O)N2CCCCC2CC)s1` (stereo not given) gave HTR5A inv ctr inactive, HTR5A ag 9.9, MOR-DOR inv ag inactive, MsrA inh inactive, OPRM1-OPRD1 ag inactive and MsrA act inactive.
For O=Cc1ccc(-c2ccc([N+](=O)[O-])cc2Cl)o1 the results were HTR5A inv ctr inactive, HTR5A ag inactive, MOR-DOR inv ag inactive, MsrA inh 5.5, OPRM1-OPRD1 ag inactive and MsrA act inactive.
Screening Cc1ccc(S(=O)(=O)c2c(C)nn(C(C)(C)C)c2OC(=O)c2ccco2)cc1 returned HTR5A inv ctr inactive, HTR5A ag 12, MOR-DOR inv ag inactive, MsrA inh inactive, OPRM1-OPRD1 ag inactive and MsrA act inactive.
`COc1ccc(CN(CCC(c2ccccc2)c2ccc(OC(C)C)cc2)C(=O)CCl)cc1OC` (stereo not given) gave HTR5A inv ctr inactive, HTR5A ag 52, MOR-DOR inv ag inactive, MsrA inh inactive, OPRM1-OPRD1 ag 82 and MsrA act inactive.
For Cc1ccc2c(c1)c1c3n2CCN(C(=O)CN2CCN(C)CC2)C3CCC1 (stereo not given) the results were HTR5A inv ctr inactive, HTR5A ag 9.1, MOR-DOR inv ag inactive, MsrA inh inactive, OPRM1-OPRD1 ag inactive and MsrA act inactive.
Screening COC(=O)C1=C(C)N(Cc2cccc(C(F)(F)F)c2)C(=NCc2ccc(C(F)(F)F)cc2)NC1c1ccccc1C(F)(F)F (stereo not given) returned MsrA inh inactive.
COc1ccc(CNc2nc(NCc3ccc(OC)c(OC)c3)n(C(=O)c3cccs3)n2)cc1OC was read as HTR5A inv ctr inactive, HTR5A ag 14, MOR-DOR inv ag inactive, MsrA inh inactive, OPRM1-OPRD1 ag inactive and MsrA act inactive.
O=C(Nc1nc(-c2cccs2)cs1)c1ccc(Cl)s1 was read as HTR5A inv ctr inactive, HTR5A ag 14, MOR-DOR inv ag inactive, MsrA inh inactive, OPRM1-OPRD1 ag inactive and MsrA act inactive.
For CC1(c2ccc3noc(-c4cccc(F)c4)c3c2)OCCO1 the results were HTR5A inv ctr inactive, HTR5A ag 11, MOR-DOR inv ag inactive, MsrA inh inactive, OPRM1-OPRD1 ag inactive and MsrA act inactive.
CN1CCN(S(=O)(=O)c2ccc(Br)c3ccccc23)CC1 was read as HTR5A inv ctr inactive, HTR5A ag 11, MOR-DOR inv ag inactive, MsrA inh inactive, OPRM1-OPRD1 ag inactive and MsrA act inactive.
